In PubChem BioAssay:
Unmarked numbers belong to inactive results. The rule behind the calls is not given here.

target: Pantothenate synthetase (Mycobacterium tuberculosis (strain ATCC 25618 / H37Rv)) (UniProt P9WIL5); experiment: Coupled enzyme confirmation of inhibitors against recombinant Mtb PanC (AID 375); conditions: coupled enzyme assay; at 10 µM, active compounds read high;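 note: 0% = full reaction with vehicle and 100% = no enzyme background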
Sequence (P9WIL5 whole entry, looked up): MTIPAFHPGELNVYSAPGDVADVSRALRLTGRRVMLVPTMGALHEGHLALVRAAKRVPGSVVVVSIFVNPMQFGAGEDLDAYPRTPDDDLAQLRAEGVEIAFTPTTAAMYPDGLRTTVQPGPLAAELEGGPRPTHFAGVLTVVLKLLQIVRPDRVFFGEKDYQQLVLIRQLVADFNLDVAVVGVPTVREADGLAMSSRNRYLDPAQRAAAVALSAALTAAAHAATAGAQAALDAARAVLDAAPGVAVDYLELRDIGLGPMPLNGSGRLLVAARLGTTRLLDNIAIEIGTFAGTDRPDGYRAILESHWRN

**Q.** For COC(=O)C1=C(C)NC(=O)C1(Nc1ccc(Cl)cn1)C(F)(F)F (centres undefined), which inhibition is on record?
**A.** 0%

**Q.** COc1cc(OC)cc(C(=O)N2c3ccc(F)cc3CCC2C)c1 (centres undefined) was tested. Which inhibition did it give?
**A.** 0%

**Q.** With COc1ccc(-c2nnc(SCC(=O)Nc3ccc(Cl)cc3)n2C)cc1 as the compound, how does the inhibition read?
**A.** 0%

**Q.** How did the inhibition turn out when Cc1cc(NC(=O)CS(=O)(=O)c2cn(Cc3ccccc3Cl)c3ccccc23)no1 was run?
**A.** 9%

**Q.** For COc1ccc(C2CC(c3ccco3)n3ncnc3N2)cc1 (centres undefined), which inhibition is on record?
**A.** 4%

**Q.** How did the inhibition turn out when Cc1ccc(SC(C)c2nc(-c3ccccc3)no2)cc1 (centres undefined) was run?
**A.** 0%

**Q.** How did the inhibition turn out when O=C(c1cc(-c2ccco2)nn1-c1cccc(Cl)c1)N1CCCCC1 was run?
**A.** 8%

**Q.** For COc1ccc(-c2noc(CCCC(=O)O)n2)cc1, which inhibition is on record?
**A.** 8%

**Q.** With CC1(C)CC(=O)c2cnc(NC(=O)CSc3nc4ccccc4o3)nc2C1 as the compound, how does the inhibition read?
**A.** 0%

**Q.** With COCCNC(=S)c1ccc(OC)cc1 as the compound, how does the inhibition read?
**A.** 5%

**Q.** O=C(NCc1ccco1)c1ccc2c(=O)n(CC3CCCO3)c(=S)[nH]c2c1 (centres undefined) was tested. Which inhibition did it give?
**A.** 3%

**Q.** O=S(=O)(NCC1CCCO1)c1ccc(S(=O)(=O)N2CCc3ccccc3C2)cc1 (centres undefined) was tested. Which inhibition did it give?
**A.** 5%

**Q.** For C=CCN(C(=O)CNC(=O)c1ccco1)C(C(=O)NC1CCCCC1)c1ccccc1F (centres undefined), which inhibition is on record?
**A.** 0%

**Q.** For CCOC(=O)C1CCCN(C(=O)c2cc3c(=O)n4cccc(C)c4nc3n2C)C1 (centres undefined), which inhibition is on record?
**A.** 0%

**Q.** With CC(C)(C)OC(=O)N1CC=C2C(C#N)=C(N)C(C#N)(C#N)C(c3cccs3)C2C1 (centres undefined) as the compound, how does the inhibition read?
**A.** 0%

**Q.** With COCc1cc(=O)[nH]c(Nc2nc3ccccc3o2)n1 as the compound, how does the inhibition read?
**A.** 0%

**Q.** Which inhibition does the source give for c1ccn2c(SCc3cn4ccsc4n3)nnc2c1 here?
**A.** 1%

**Q.** How did the inhibition turn out when CC(C)OC(=O)CSc1nc2cccnc2n1C1CCCCC1 was run?
**A.** 4%

**Q.** With CC1(C)CC(=O)C(C=NCCc2ccc(S(N)(=O)=O)cc2)=C(O)C1 as the compound, how does the inhibition read?
**A.** 0%

**Q.** For CCc1cc2c(=O)c(-c3ccc4c(c3)OCCO4)coc2cc1OC(=O)c1ccco1, which inhibition is on record?
**A.** 0%

**Q.** How did the inhibition turn out when O=C(CSc1nnc2c3cc(F)ccc3nc(-c3ccccc3)n12)N1CCOCC1 was run?
**A.** 0%

**Q.** How did the inhibition turn out when CN1C(=O)CC(N2CCC(C(N)=O)(N3CCCCC3)CC2)C1=O (centres undefined) was run?
**A.** 0%

**Q.** With CCn1c(SCC(=O)NC)nnc1C(C)C as the compound, how does the inhibition read?
**A.** 2%

**Q.** Which inhibition does the source give for CC(=O)O[C@]1(C(C)=O)CC[C@H]2[C@@H]3C[C@H](C)C4=CC(=O)CC[C@]4(C)[C@H]3CC[C@@]21C here?
**A.** 0%

**Q.** For Nc1cccc2c1C(=O)N(c1ccccc1)C2=O, which inhibition is on record?
**A.** 0%

**Q.** How did the inhibition turn out when CCOC(=O)c1cnc(-n2nc(C)cc2C)nc1N1CC(C)OC(C)C1 (centres undefined) was run?
**A.** 0%

**Q.** O=C(OC1CCOC1=O)c1ccc(S(=O)(=O)N2CCCCCC2)cc1 (centres undefined) was tested. Which inhibition did it give?
**A.** 0%

**Q.** For O=C1c2ccccc2C(Nc2ccc3c(c2)OCO3)N1Cc1ccc2c(c1)OCO2 (centres undefined), which inhibition is on record?
**A.** 0%

**Q.** For CSC1=N/C(=C\C=C\c2cccs2)C(=O)S1, which inhibition is on record?
**A.** 1%

**Q.** With CCOC(=O)c1c(NC(=O)Cn2c(=O)oc3ccccc32)oc(C)c1C(C)=O as the compound, how does the inhibition read?
**A.** 0%

**Q.** With O=C(O)c1cccc(NC(=O)C2C3C=CC(C3)C2C(=O)OCC(F)(F)C(F)F)c1 (centres undefined) as the compound, how does the inhibition read?
**A.** 5%

**Q.** How did the inhibition turn out when CCOc1ccc(N(CC)C(=O)COc2cc(=O)n(C)c3ccccc23)cc1 was run?
**A.** 0%

**Q.** With Cc1nc2ccc(C(=O)c3ccccc3)cc2[nH]1 as the compound, how does the inhibition read?
**A.** 0%

**Q.** With CCN(CC)S(=O)(=O)c1ccc(NC2CCCc3ccccc32)nc1 (centres undefined) as the compound, how does the inhibition read?
**A.** 0%

**Q.** How did the inhibition turn out when Cc1ccccc1Cn1ccc(NC(=O)c2cnn3c(C(F)(F)F)cc(-c4ccco4)nc23)n1 was run?
**A.** 5%

**Q.** With CCN1CCN(c2c(Cl)cccc2NC(=O)c2ccc3c(c2)OCCO3)CC1 as the compound, how does the inhibition read?
**A.** 0%

**Q.** Which inhibition does the source give for O=c1[nH]c(NCc2ccco2)nnc1Cc1ccccc1Cl here?
**A.** 0%

**Q.** For COC(=O)[C@H](C)NC(=O)Nc1cccc(C(F)(F)F)c1, which inhibition is on record?
**A.** 0%

**Q.** Which inhibition does the source give for CCCCC(=O)Nc1ccc(NC(=O)C2CC2)nc1 here?
**A.** 2%
